# G9a block: inhibitors of human histone lysine methyltransferase G9a; Q96KQ7; G9a H3K9 monomethylation, AlphaScreen, 2 h; Potency, µM (titrated, usually from 102 µM), for the others: at the top dose activity, negative = inhibition, most hits filed as inhibitors; actives 8.8% (n = 350,000); also: % is scaled to controls: 0 for no effect and ±100 for the full control effect; nearly all actives have a fitted effect of over 75% in size
#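 Compounds were preincubated with 20 nM G9a for 15 min, after which biotinylated H3K9 peptide (500 nM) and SAM (20 uM) started a 2 h room-temperature reaction. Monomethylated product was quantified by antibody-based AlphaScreen chemiluminescence.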
# HP1b binding inh: HP1-beta chromodomain-methylated histone interaction inhibition | P83916 | AlphaScreen HP1-beta / biotin-H3K9me3 peptide binding | Potency, µM (series often up to 114 µM), for inactives: top-dose activity change, negative = inhibition, actives largely listed as inhibitors | actives 0.56% (n = 390,000) | AID 540317; also: nearly all actives have a fitted effect of over 70% in size
#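 AlphaScreen: HP1-beta (50 nM) preformed 30 min with biotin-H3(1-18)K9me3 peptide (50 nM) in PBS pH 7.4, 0.01% Tween-20. Compound added for 30 min at RT, then streptavidin donor/nickel chelate acceptor beads (10 ug/mL) for 30 min.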
# BAZ2B inh: BAZ2B (human) inhibition | Q9UIF8 | AlphaScreen BAZ2B-H3K14Ac peptide displacement | Potency, µM (series often up to 114 µM), for inactives: at the highest dose activity change, negative = inhibition, most hits filed as inhibitors | actives 4.4% (n = 360,000) | AID 504333; also: % is scaled to controls: 0 for no effect and ±100 for the full control effect; nearly all actives have a fitted effect of over 60% in size
#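 AlphaScreen displacement: compounds (up to 110uM) incubated 30 min at room temperature with a preformed 50 nM BAZ2B/50 nM biotinylated H3K14Ac peptide complex in PBS pH 7.4 with Tween-20. Donor and acceptor beads at 10 ug/mL final added, 20 min light-protected before reading.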
# JMJD2A Tudor: inhibitors of human JMJD2A Tudor domain; O75164; AID 504339; actives 4.4% (n = 390,000); AlphaScreen JMJD2A-Tudor / H3K4me3 peptide binding; Potency, µM (highest dose often 114 µM), inactives show at the highest dose activity change, negative = inhibition, actives largely listed as inhibitors; also: % is scaled to controls: 0 for no effect and ±100 for the full control effect; nearly all actives have a fitted effect of over 50% in size
# 12-LOX inh: inhibitors of human 12S-lipoxygenase ALOX12 | Potency, µM (series often up to 108 µM), without a hit: at the top dose activity change, negative = inhibition, most hits filed as inhibitors | actives 1.1% (n = 580,000) | purified 12hLO, xylenol orange hydroperoxide absorbance; also: % is scaled to controls: 0 for no effect and ±100 for the full control effect
#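 Purified human 12hLO at 150 nM in 25 mM Hepes, 0.01% Triton X-100, pH 7.0, preincubated 15 min at room temperature with compound. Reaction started with 40 uM arachidonic acid, 30 min at room temperature. Hydroperoxide measured by Fe-xylenol orange, 573/405 nm absorbance ratio.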
# Sfp PPTase inh: Sfp phosphopantetheinyl transferase inhibition. Biochemical Sfp PPTase activity, qHTS. Q9F4F7. actives 3.5% (n = 310,000). AID 1490. Potency, µM, for the others: largest response in the series, negative = inhibition, most hits filed as inhibitors;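 also: the enzyme is Sfp with the accession as filed and its product quenches rhodamine fluorescence; 0% = enzyme reaction without inhibitor and -100% = no enzyme wells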
#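 After 15 min at room temperature with compound, 15 nM Sfp received 5 uM rhodamine-CoA plus 12.5 uM BHQ-2-ybbR (50 mM Hepes pH 7.6, 10 mM MgCl2). Rate came from the fluorescence difference over 30 min, ex 525/em 598 nm.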
# Active calls of the source: *; u = inconclusive; x = not tested or not shown; [ ] = dose if it differs, or a comment. Hits are enriched below; roughly 8.7% of the tested compounds scored in any of these assays. Calls follow the shape of the dose curve; as a rule, active = well fitted curve in the direction sought with a large enough effect; inconclusive = small, poorly fitted or top-dose-only effect, or another doubt; inactive = no such curve, though single readings can be large; an effect the other way counts as inactive or inconclusive. Potency is read from the fitted curve at half-maximal effect.
SMILES,G9a block,HP1b binding inh,BAZ2B inh,JMJD2A Tudor,12-LOX inh,Sfp PPTase inh
COc1ccc2[nH]c(=O)c(CNc3cc(C)ccc3C)cc2c1,u,-32.0%,50.1µM*,u,21.3%,50.1µM*
O=C(NC(=S)NC1CCCc2ccccc21)c1ccco1 (stereo unspecified),-34.9%,33.7%,-30.9%,-6.2%,u,-15.9%
COc1cccc(C(=O)Nc2ccc3oc(-c4cccc(OC)c4)nc3c2)c1,x,x,x,x,1.6%,x
CC(=O)c1ccc(N=C2C(=O)Nc3ccccc32)cc1,u,39.7%,2.1%,-14.4%,3.5%,19.1%
Cc1ccnc(NC(c2ccsc2)c2ccc3ccc(C)nc3c2O)c1 (stereo unspecified),-151.7%[59 µM],u,u,u,u,u
COc1ccc(/C=C(/C#N)C(=O)c2c[nH]c3cccc(C)c23)cc1,x,x,x,x,-7.0%,x
CCN(C(=O)COC(=O)c1cc(-c2ccc(C)o2)nc2ccccc12)C1CCS(=O)(=O)C1 (stereo unspecified),2µM*,5.3%,-1.7%,89.1µM*,u,20µM*
CC(C)(C)c1nc2ccc(NS(=O)(=O)c3ccc(F)c(F)c3F)cc2[nH]1,31.6µM*,47.9%,-10.5%,-9.9%,u,-11.9%
O=C(C1CCN(S(=O)(=O)N2CCOCC2)CC1)N1CCN(c2ccc(F)cc2)CC1,u,39.8%,-5.8%,u,0.2%,8.9%
Cc1ccc(CNS(=O)(=O)c2ccc(C(F)(F)F)cc2)n1C,44.7µM*,23.1%,u,-27.2%,u,14.1%
CN(CC(=O)Nc1nc(-c2ccccc2)cs1)CC(=O)Nc1ccccc1C(F)(F)F,x,x,x,x,29.7%,x
CCCN1CCC(=NNc2ccc(C(=O)O)cc2)CC1,7.94µM*,23.4%,u,-24.1%,-14.6%,u
Cc1ccc(-c2noc(C3CCN(S(=O)(=O)c4ccc5c(c4)OCCO5)CC3)n2)o1,15.8µM*,5.4%,-6.1%,-13.0%,-4.5%,7.7%
CN1CCCC1CCNc1nccc(-c2cnn(-c3ccccc3F)c2)n1 (stereo unspecified),x,x,x,x,37.4%,x
O=C(CCNC(=O)c1ccccc1)N=Nc1c(O)[nH]c2ccccc12,5.6%,x,-14.9%,x,-11.3%,10.2%
CCN(CC)S(=O)(=O)c1ccc(NC(=O)CCC2CCCCC2)cc1,0.5%[12.7 µM],69.0%,3.2%,1.4%,0.0%[57.4 µM],2.7%
O=C(Nc1ccc2oc(-c3cc(Br)ccc3Cl)nc2c1)c1cc2ccccc2o1,u,38.4%,79.4µM*,-26.9%,u,x
O=S(=O)(NCc1ccc2c(c1)OCO2)c1cccc(S(=O)(=O)N2CCOCC2)c1,39.8µM*,21.2%,-4.7%,-19.8%,u,4.9%
CCN(CC)CCN(Cc1cc2cc(C)ccc2[nH]c1=O)C(=S)NCc1ccco1,-33.3%[59 µM],-15.5%,-36.2%,u,-17.8%,56.2µM*
O=Cc1sc(=O)n(Cc2cccc(C(=O)O)c2)c1Cl,u,40.5%[57 µM],1.9%,-17.0%,-20.6%,44.7µM*
CC(C)c1nnc(C2CN(C(=O)c3cccn3C)CC23CCOCC3)o1 (stereo unspecified),x,x,x,x,25.4%,x
Cc1cccc(-n2ncc3c(N4CCN(c5ccccc5)CC4)ncnc32)c1,-3.0%[59 µM],107.7%,-7.5%,15.8µM*,-24.6%,x
COc1cccc(-c2sc3ccccc3c2-c2ccc(OCCN3CCCC3)cc2)c1,x,u,x,44.7µM*,u,x
O=C(COC(=O)/C=C/c1ccccc1)Nc1cccnc1Cl,50.1µM*,21.2%,8.3%,0.7%,-2.7%,x
CCCCCCCC(=O)NCCCNC(=O)CCCCCCC,x,x,x,x,5.2%,x
COc1ccccc1C(=O)/C=C/c1cccc(OC)c1OC(F)F,x,x,x,x,-17.8%,x
Cc1nn(C(C)C(=O)NNC(=S)Nc2ccc(F)cc2)c(C)c1[N+](=O)[O-] (stereo unspecified),44.7µM*,16.6%,-0.3%,-16.5%,19.5%,17.7%
CCCCOC(=O)c1ccc(NC(=O)c2cc(=O)c3cc(C)ccc3o2)cc1,x,x,x,x,-2.7%,x
O=C(c1cccc(F)c1)N1CCN(CC2CC3C=CC2C3)CC1 (stereo unspecified),10µM*,u,50.1µM*,5.62µM*,u,-6.1%
